BJeLR viability = BJeLR cell viability loss. actives 0.17% (n = 300,000). BJeLR (HRASV12) viability, CellTiter-Glo ATP luminescence, 48 h. inhibition, % (concentration not given with the values); in the data active = inhibition above about 50%; inconclusive = no clear call, values can overlap the other calls
BoNT A protease = inhibitors of Botulinum neurotoxin A light chain protease; inhibition, % at 10 µM; multiplex microsphere protease substrate cleavage, flow cytometry; actives 0.17% (n = 360,000); AID 588499; note: plate controls were buffer without enzyme for full effect and enzyme alone for no effect
Autofluor counter = counter-screen for toxin protease inhibitors: compound fluorescence; compound autofluorescence counterscreen, microsphere flow cytometry; active compounds read high; fluorescence intensity (concentration not given with the values); actives 3.1% (n = 360,000); in the data active = fluorescence intensity above about 16000; inconclusive = no clear call, values can overlap the other calls
Anthrax LF prot = inhibitors of Bacillus anthracis lethal factor protease; P15917; multiplex microsphere protease cleavage assay, LF; inhibition, % at 10 µM; actives 0.12% (n = 360,000); note: plate controls were buffer without enzyme for full effect and enzyme alone for no effect
Target sequence (P15917 whole entry, looked up): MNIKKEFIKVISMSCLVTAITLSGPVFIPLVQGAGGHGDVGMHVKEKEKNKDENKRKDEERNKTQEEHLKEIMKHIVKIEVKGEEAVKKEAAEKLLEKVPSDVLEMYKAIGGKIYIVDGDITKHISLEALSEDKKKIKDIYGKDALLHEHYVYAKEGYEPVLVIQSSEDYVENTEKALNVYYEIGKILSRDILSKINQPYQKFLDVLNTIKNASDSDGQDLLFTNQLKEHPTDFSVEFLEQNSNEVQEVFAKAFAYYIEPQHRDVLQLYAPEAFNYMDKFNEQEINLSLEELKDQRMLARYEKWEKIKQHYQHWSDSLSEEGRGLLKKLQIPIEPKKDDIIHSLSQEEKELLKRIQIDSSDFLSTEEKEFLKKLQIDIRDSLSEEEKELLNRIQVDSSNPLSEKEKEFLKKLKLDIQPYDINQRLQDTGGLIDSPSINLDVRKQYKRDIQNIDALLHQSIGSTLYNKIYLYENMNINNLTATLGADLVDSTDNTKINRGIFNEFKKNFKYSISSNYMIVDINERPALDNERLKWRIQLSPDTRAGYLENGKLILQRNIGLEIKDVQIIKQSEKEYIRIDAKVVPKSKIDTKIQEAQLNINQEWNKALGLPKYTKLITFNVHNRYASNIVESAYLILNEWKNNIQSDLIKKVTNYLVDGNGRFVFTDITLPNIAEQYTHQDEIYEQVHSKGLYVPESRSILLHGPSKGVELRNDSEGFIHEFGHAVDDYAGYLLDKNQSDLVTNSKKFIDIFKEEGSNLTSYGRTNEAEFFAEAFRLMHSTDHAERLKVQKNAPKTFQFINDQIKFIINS
BoNT F protease = inhibitors of Botulinum neurotoxin F light chain protease; inhibition, % at 10 µM; actives 0.22% (n = 360,000); AID 588497; Multiplex microsphere protease cleavage assay, flow cytometry; in the data active = inhibition above about 35%, passing the limit was not always enough; inconclusive = no clear call, values can overlap the other calls; note: plate controls were buffer without enzyme for full effect and enzyme alone for no effect
The depositor's hits bear a star. Hits are enriched below; roughly 3.5% of the tested compounds scored in any of these assays. Cut-off read from the data, not from the text of the source, unless noted: active = inhibition above about 30%; inconclusive = no clear call, values can overlap the other calls; inactive = below that.

Cc1nnsc1SCC(=O)O was read as BJeLR viability 5, BoNT A protease 0, Autofluor counter 3288, Anthrax LF prot 1 and BoNT F protease 6.
`CCOC(=O)N1CCC(NC(=O)c2cccn3c(=O)c4cc(Br)ccc4nc23)CC1` gave BJeLR viability -1, BoNT A protease 3, Autofluor counter 18434*, Anthrax LF prot 0 and BoNT F protease 6.
Screening Clc1ccc(-c2n[nH]c3c2CCC3)cc1Cl returned BJeLR viability 1, BoNT A protease -1, Autofluor counter 2482, Anthrax LF prot -1 and BoNT F protease -2.
For CCc1ccc(OCC(=O)Nc2ccc(S(=O)(=O)N3CCCC3)cc2)c(Br)c1 the results were BJeLR viability 0, BoNT A protease -3, Autofluor counter 23390*, Anthrax LF prot -2 and BoNT F protease -5.
`O=C1N(c2ccccc2)C[C@@H]2C[C@@H](c3cc4ccccc4o3)N3CCC[C@@]123` gave BJeLR viability 51*, BoNT A protease -2, Autofluor counter 3932, Anthrax LF prot -7 and BoNT F protease -9.
Screening O=C(NCCC1=CCCCC1)C1CCCN(S(=O)(=O)c2ccc(F)cc2)C1 (stereo not drawn) returned BJeLR viability -3, BoNT A protease 0, Autofluor counter 2538, Anthrax LF prot -4 and BoNT F protease -7.
For CC1(C)CC(=NNC(=O)c2n[nH]c3c2CCC3)CC(C)(C)N1 the results were BJeLR viability -9, BoNT A protease 3, Autofluor counter 2077, Anthrax LF prot -2 and BoNT F protease 37*.
`O=C1N/C(=C\c2ccsc2)C(=O)N1Cc1ccc(F)cc1` gave BJeLR viability 5, BoNT A protease 1, Autofluor counter 7360, Anthrax LF prot 0 and BoNT F protease 1.
C=Cc1ccc(CN2CCCN(Cc3ccc(F)cc3)S2(=O)=O)cc1 was read as BJeLR viability 4, BoNT A protease 0, Autofluor counter 4100, Anthrax LF prot -6 and BoNT F protease 45*.
For Cc1nn(CC(C)C)c(Cl)c1C(=O)N(C)CC(=O)Nc1ccc(Cl)cc1 the results were BoNT A protease -1, Autofluor counter 3961, Anthrax LF prot -7 and BoNT F protease -5.
For CCc1ccccc1N1C(=O)c2cccc3c(N4CCOCC4)c([N+](=O)[O-])cc(c23)C1=O the results were BJeLR viability -8, BoNT A protease -5, Autofluor counter 24654*, Anthrax LF prot -6 and BoNT F protease -11.
CC1(C(=O)NS(=O)(=O)c2ccc(Br)cc2)CCN1C(=O)Cc1ccsc1 (stereo not drawn) was read as BoNT A protease 0, Autofluor counter 3528, Anthrax LF prot -7 and BoNT F protease 2.
`Cc1nc2cc(-c3ccccc3)nn2c(C)c1CCC(=O)N1CCC2(CC1)OCCO2` gave BJeLR viability -4, BoNT A protease -1, Autofluor counter 16588*, Anthrax LF prot -2 and BoNT F protease -1.
Screening Cc1cc(N(CN2CCCC2=O)C(=O)c2ccccc2)no1 returned BJeLR viability 7, BoNT A protease -2, Autofluor counter 23950*, Anthrax LF prot 0 and BoNT F protease -5.
`Cc1cc(C)c(C#N)c(SCc2ccc(C(=O)O)cc2)n1` gave BJeLR viability 1, BoNT A protease 0, Autofluor counter 3101, Anthrax LF prot 32* and BoNT F protease inconclusive.
Cc1ccc(CC(NC(=O)c2ccccc2)C(=O)NC(CC(C)C)C(=O)O)cc1 (stereo not drawn) was read as BJeLR viability 6, BoNT A protease -1, Autofluor counter 5008, Anthrax LF prot 0 and BoNT F protease -5.
For Cc1c(C(=O)N2CCCCC2)c(S(=O)(=O)Nc2ccc(F)cc2F)c(C)n1C the results were BJeLR viability -3, BoNT A protease 0, Autofluor counter 5424, Anthrax LF prot 4 and BoNT F protease 12.
Screening CCOC(=O)Cn1nc(C)n(-c2ccccc2)c1=O returned BJeLR viability 8, BoNT A protease 0, Autofluor counter 22724*, Anthrax LF prot 1 and BoNT F protease 2.
`Cn1c(SCC(=O)N2CCN(c3ccccc3)CC2)nnc1-c1cc2ccccc2o1` gave BJeLR viability 2, BoNT A protease -3, Autofluor counter 16756*, Anthrax LF prot -10 and BoNT F protease -2.
Screening CCC(C)(C(=O)NC1CCCCC1)N(CC1CCCO1)C(=O)c1ccccn1 (stereo not drawn) returned BJeLR viability -4, BoNT A protease -4, Autofluor counter 25517*, Anthrax LF prot 2 and BoNT F protease -8.
CCCCNC(=O)c1ccccc1C(=O)NCCCC was read as BJeLR viability -2, BoNT A protease -1, Autofluor counter 9474, Anthrax LF prot 5 and BoNT F protease -9.

Bioassay records: PubChem BioAssay, several laboratories
